# Data from the supplement of paper PMC4466140.
# Molecular target: AgAbp1
# Test: SPOT peptide array binding signal intensity (averaged, normalized) (arbitrary units (background-subtracted, floor 0; scale differs between SH3 domains)); higher = stronger binding of the SH3 domain to the peptide
# Method in brief: (§1)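 Spot intensities were captured after detection with anti-GST antibody, an HRP-linked anti-mouse secondary and luminol, and quantified with Genespotter. The probes were GST-fused SH3 domains from four yeast species, produced in E. coli BL21(DE3), purified on glutathione Sepharose and incubated at 10 μg/ml overnight at 4°C on cellulose-bound synthetic 15-mer peptides with cysteines replaced by serines. Binding signal is the normalized, background-subtracted spot intensity averaged over replicates, and its arbitrary units differ between domains.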
row,Binder,SPOT peptide array binding signal intensity
1,RSLRKRPTSPSISGS,197

# Molecular target: AgBbc1
# Test: as above
# Method in brief: as §1
row,Binder,SPOT peptide array binding signal intensity
1,RSLRKRPTSPSISGS,232

# Molecular target: AgBem1-D1
# Test: as above
# Method in brief: as §1
row,Binder,SPOT peptide array binding signal intensity
1,RSLRKRPTSPSISGS,118

# Molecular target: AgBzz1-D1
# Test: as above
# Method in brief: as §1
row,Binder,SPOT peptide array binding signal intensity
1,RSLRKRPTSPSISGS,62.5

# Molecular target: AgBzz1-D2
# Test: as above
# Method in brief: as §1
row,Binder,SPOT peptide array binding signal intensity
1,RSLRKRPTSPSISGS,63

# Molecular target: AgCyk3
# Test: as above
# Method in brief: as §1
row,Binder,SPOT peptide array binding signal intensity
1,RSLRKRPTSPSISGS,23

# Molecular target: AgFus1
# Test: as above
# Method in brief: as §1
row,Binder,SPOT peptide array binding signal intensity
1,RSLRKRPTSPSISGS,464

# Molecular target: AgHof1
# Test: as above
# Method in brief: as §1
row,Binder,SPOT peptide array binding signal intensity
1,RSLRKRPTSPSISGS,77

# Molecular target: AgHse1
# Test: as above
# Method in brief: as §1
row,Binder,SPOT peptide array binding signal intensity
1,RSLRKRPTSPSISGS,1610

# Molecular target: AgLsb1
# Test: as above
# Method in brief: as §1
row,Binder,SPOT peptide array binding signal intensity
1,RSLRKRPTSPSISGS,7

# Molecular target: AgLsb4
# Test: as above
# Method in brief: as §1
row,Binder,SPOT peptide array binding signal intensity
1,RSLRKRPTSPSISGS,326

# Molecular target: AgMyo5
# Test: as above
# Method in brief: as §1
row,Binder,SPOT peptide array binding signal intensity
1,RSLRKRPTSPSISGS,1

# Molecular target: AgNbp2
# Test: as above
# Method in brief: as §1
row,Binder,SPOT peptide array binding signal intensity
1,RSLRKRPTSPSISGS,724

# Molecular target: AgRvs167
# Test: as above
# Method in brief: as §1
row,Binder,SPOT peptide array binding signal intensity
1,RSLRKRPTSPSISGS,9.67

# Molecular target: AgSho1
# Test: as above
# Method in brief: as §1
row,Binder,SPOT peptide array binding signal intensity
1,RSLRKRPTSPSISGS,80.5

# Molecular target: AgSla1-D1-D2
# Test: as above
# Method in brief: as §1
row,Binder,SPOT peptide array binding signal intensity
1,RSLRKRPTSPSISGS,698

# Molecular target: AgSla1-D3
# Test: as above
# Method in brief: as §1
row,Binder,SPOT peptide array binding signal intensity
1,RSLRKRPTSPSISGS,3.5

# Molecular target: CaAbp1-D1
# Test: as above
# Method in brief: as §1
row,Binder,SPOT peptide array binding signal intensity
1,RSLRKRPTSPSISGS,1720

# Molecular target: CaAbp1-D2
# Test: as above
# Method in brief: as §1
row,Binder,SPOT peptide array binding signal intensity
1,RSLRKRPTSPSISGS,1730

# Molecular target: CaBbc1
# Test: as above
# Method in brief: as §1
row,Binder,SPOT peptide array binding signal intensity
1,RSLRKRPTSPSISGS,522

# Molecular target: CaBem1-D1
# Test: as above
# Method in brief: as §1
row,Binder,SPOT peptide array binding signal intensity
1,RSLRKRPTSPSISGS,57.5

# Molecular target: CaBzz1-D1
# Test: as above
# Method in brief: as §1
row,Binder,SPOT peptide array binding signal intensity
1,RSLRKRPTSPSISGS,86

# Molecular target: CaBzz1-D2
# Test: as above
# Method in brief: as §1
row,Binder,SPOT peptide array binding signal intensity
1,RSLRKRPTSPSISGS,94.5

# Molecular target: CaCyk3
# Test: as above
# Method in brief: as §1
row,Binder,SPOT peptide array binding signal intensity
1,RSLRKRPTSPSISGS,201

# Molecular target: CaFus1
# Test: as above
# Method in brief: as §1
row,Binder,SPOT peptide array binding signal intensity
1,RSLRKRPTSPSISGS,985

# Molecular target: CaHof1
# Test: as above
# Method in brief: as §1
row,Binder,SPOT peptide array binding signal intensity
1,RSLRKRPTSPSISGS,0.75

# Molecular target: CaHse1
# Test: as above
# Method in brief: as §1
row,Binder,SPOT peptide array binding signal intensity
1,RSLRKRPTSPSISGS,204

# Molecular target: CaLsb1
# Test: as above
# Method in brief: as §1
row,Binder,SPOT peptide array binding signal intensity
1,RSLRKRPTSPSISGS,≤ 0

# Molecular target: CaLsb4
# Test: as above
# Method in brief: as §1
row,Binder,SPOT peptide array binding signal intensity
1,RSLRKRPTSPSISGS,338

# Molecular target: CaMyo5
# Test: as above
# Method in brief: as §1
row,Binder,SPOT peptide array binding signal intensity
1,RSLRKRPTSPSISGS,6

# Molecular target: CaNbp2
# Test: as above
# Method in brief: as §1
row,Binder,SPOT peptide array binding signal intensity
1,RSLRKRPTSPSISGS,1160

# Molecular target: CaRvs167
# Test: as above
# Method in brief: as §1
row,Binder,SPOT peptide array binding signal intensity
1,RSLRKRPTSPSISGS,27.5

# Molecular target: CaRvs167-3
# Test: as above
# Method in brief: as §1
row,Binder,SPOT peptide array binding signal intensity
1,RSLRKRPTSPSISGS,210

# Molecular target: CaSho1
# Test: as above
# Method in brief: as §1
row,Binder,SPOT peptide array binding signal intensity
1,RSLRKRPTSPSISGS,972

# Molecular target: CaSla1-D1-D2
# Test: as above
# Method in brief: as §1
row,Binder,SPOT peptide array binding signal intensity
1,RSLRKRPTSPSISGS,226

# Molecular target: CaSla1-D3
# Test: as above
# Method in brief: as §1
row,Binder,SPOT peptide array binding signal intensity
1,RSLRKRPTSPSISGS,1.5

# Molecular target: ScAbp1
# Test: as above
# Method in brief: as §1
row,Binder,SPOT peptide array binding signal intensity
1,RSLRKRPTSPSISGS,65

# Molecular target: ScBbc1
# Test: as above
# Method in brief: as §1
row,Binder,SPOT peptide array binding signal intensity
1,RSLRKRPTSPSISGS,94

# Molecular target: ScBem1-D1
# Test: as above
# Method in brief: as §1
row,Binder,SPOT peptide array binding signal intensity
1,RSLRKRPTSPSISGS,50.5

# Molecular target: ScBzz1-D1
# Test: as above
# Method in brief: as §1
row,Binder,SPOT peptide array binding signal intensity
1,RSLRKRPTSPSISGS,26.5

# Molecular target: ScBzz1-D2
# Test: as above
# Method in brief: as §1
row,Binder,SPOT peptide array binding signal intensity
1,RSLRKRPTSPSISGS,28

# Molecular target: ScCyk3
# Test: as above
# Method in brief: as §1
row,Binder,SPOT peptide array binding signal intensity
1,RSLRKRPTSPSISGS,294

# Molecular target: ScFus1
# Test: as above
# Method in brief: as §1
row,Binder,SPOT peptide array binding signal intensity
1,RSLRKRPTSPSISGS,488

# Molecular target: ScHof1
# Test: as above
# Method in brief: as §1
row,Binder,SPOT peptide array binding signal intensity
1,RSLRKRPTSPSISGS,1

# Molecular target: ScHse1
# Test: as above
# Method in brief: as §1
row,Binder,SPOT peptide array binding signal intensity
1,RSLRKRPTSPSISGS,1770

# Molecular target: ScLsb1
# Test: as above
# Method in brief: as §1
row,Binder,SPOT peptide array binding signal intensity
1,RSLRKRPTSPSISGS,54

# Molecular target: ScLsb2
# Test: as above
# Method in brief: as §1
row,Binder,SPOT peptide array binding signal intensity
1,RSLRKRPTSPSISGS,20

# Molecular target: ScLsb3
# Test: as above
# Method in brief: as §1
row,Binder,SPOT peptide array binding signal intensity
1,RSLRKRPTSPSISGS,1330

# Molecular target: ScLsb4
# Test: as above
# Method in brief: as §1
row,Binder,SPOT peptide array binding signal intensity
1,RSLRKRPTSPSISGS,27.5

# Molecular target: ScMyo3
# Test: as above
# Method in brief: as §1
row,Binder,SPOT peptide array binding signal intensity
1,RSLRKRPTSPSISGS,11

# Molecular target: ScMyo5
# Test: as above
# Method in brief: as §1
row,Binder,SPOT peptide array binding signal intensity
1,RSLRKRPTSPSISGS,3

# Molecular target: ScNbp2
# Test: as above
# Method in brief: as §1
row,Binder,SPOT peptide array binding signal intensity
1,RSLRKRPTSPSISGS,1530

# Molecular target: ScPex13
# Test: as above
# Method in brief: as §1
row,Binder,SPOT peptide array binding signal intensity
1,RSLRKRPTSPSISGS,3

# Molecular target: ScRvs167
# Test: as above
# Method in brief: as §1
row,Binder,SPOT peptide array binding signal intensity
1,RSLRKRPTSPSISGS,75.5

# Molecular target: ScSho1
# Test: as above
# Method in brief: as §1
row,Binder,SPOT peptide array binding signal intensity
1,RSLRKRPTSPSISGS,959

# Molecular target: ScSla1-D1-D2
# Test: as above
# Method in brief: as §1
row,Binder,SPOT peptide array binding signal intensity
1,RSLRKRPTSPSISGS,607

# Molecular target: ScSla1-D3
# Test: as above
# Method in brief: as §1
row,Binder,SPOT peptide array binding signal intensity
1,RSLRKRPTSPSISGS,30

# Molecular target: SpAbp1-D1
# Test: as above
# Method in brief: as §1
row,Binder,SPOT peptide array binding signal intensity
1,RSLRKRPTSPSISGS,477

# Molecular target: SpBbc1
# Test: as above
# Method in brief: as §1
row,Binder,SPOT peptide array binding signal intensity
1,RSLRKRPTSPSISGS,8

# Molecular target: SpBzz1-D1
# Test: as above
# Method in brief: as §1
row,Binder,SPOT peptide array binding signal intensity
1,RSLRKRPTSPSISGS,249

# Molecular target: SpBzz1-D2
# Test: as above
# Method in brief: as §1
row,Binder,SPOT peptide array binding signal intensity
1,RSLRKRPTSPSISGS,0.75

# Molecular target: SpCyk3
# Test: as above
# Method in brief: as §1
row,Binder,SPOT peptide array binding signal intensity
1,RSLRKRPTSPSISGS,13.5

# Molecular target: SpHof1
# Test: as above
# Method in brief: as §1
row,Binder,SPOT peptide array binding signal intensity
1,RSLRKRPTSPSISGS,428

# Molecular target: SpHof1-2
# Test: as above
# Method in brief: as §1
row,Binder,SPOT peptide array binding signal intensity
1,RSLRKRPTSPSISGS,43.8

# Molecular target: SpHof1-3
# Test: as above
# Method in brief: as §1
row,Binder,SPOT peptide array binding signal intensity
1,RSLRKRPTSPSISGS,730

# Molecular target: SpHse1
# Test: as above
# Method in brief: as §1
row,Binder,SPOT peptide array binding signal intensity
1,RSLRKRPTSPSISGS,621

# Molecular target: SpLsb1
# Test: as above
# Method in brief: as §1
row,Binder,SPOT peptide array binding signal intensity
1,RSLRKRPTSPSISGS,17.8

# Molecular target: SpLsb4
# Test: as above
# Method in brief: as §1
row,Binder,SPOT peptide array binding signal intensity
1,RSLRKRPTSPSISGS,776

# Molecular target: SpMyo1
# Test: as above
# Method in brief: as §1
row,Binder,SPOT peptide array binding signal intensity
1,RSLRKRPTSPSISGS,9

# Molecular target: SpNbp2
# Test: as above
# Method in brief: as §1
row,Binder,SPOT peptide array binding signal intensity
1,RSLRKRPTSPSISGS,2180

# Molecular target: SpPex13
# Test: as above
# Method in brief: as §1
row,Binder,SPOT peptide array binding signal intensity
1,RSLRKRPTSPSISGS,7

# Molecular target: SpRvs167
# Test: as above
# Method in brief: as §1
row,Binder,SPOT peptide array binding signal intensity
1,RSLRKRPTSPSISGS,10.8

# Molecular target: SpSla1-D1-D2
# Test: as above
# Method in brief: as §1
row,Binder,SPOT peptide array binding signal intensity
1,RSLRKRPTSPSISGS,5

# Molecular target: SpSla1-D3
# Test: as above
# Method in brief: as §1
row,Binder,SPOT peptide array binding signal intensity
1,RSLRKRPTSPSISGS,8
